This is an account of results in PubChem BioAssay.

Structures are written as SMILES. Activity calls are given as the source filed them.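 How the source made its calls, unless noted: active means visual image review flags a hit and inhibition of aggregation exceeds 20%; inconclusive means visual hit but inhibition at or below 20%; inactive means no hit on visual image review.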

Assay [1] is described as follows: inhibitors of TNFa-induced NFkB p65 translocation, primary screen, imaging, HUVEC, MLSMR starter and 10KST1 sets (AID 438;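 active means inhibition above 20% together with a positive visual image hit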;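 further: compound added about 3h40 before a 20 min TNFalpha stimulation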;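 on inhibition: signal is the nuclear over cytoplasmic p65 intensity ratio per well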). The settings on record: HUVEC TNFa-induced p65 nuclear translocation; cell count: measured here: nuclei count (cytotoxicity indicator), at 2.08 µM unless noted; inhibition: at 2 µM, stronger effect = higher value unless noted.
A short description of assay [2]: reduction of polyQ htt aggregates in cells – imaging, exon1htt(103Q)mCFP cells, high-content imaging, primary screen (AID 483).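 Further: compound exposure lasted 3 days before fixation.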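 On nuclei count: percent of the per-plate median nuclei count of sample wells.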 As to conditions: exon1htt(103Q)mCFP cell line, aggregate imaging, at 2 µM; inhibition of aggregation: stronger effect = higher value; nuclei count: measured here: cell count, toxicity.
Assay [3] is described as follows: endothelial E-selectin expression blockers – imaging, HUVEC, immunofluorescence, MLSMR starter and 10KST1 sets, primary screen (AID 487;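 active means visually confirmed hit in the image check and inhibition above 20%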;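 on inhibition: signal is fraction of cell area covered by stained E-selectin grains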;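 on nuclei count: 100% = median nuclei count of all wells on the same plate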). The settings on record: HUVEC TNFalpha-induced E-selectin immunofluorescence imaging, at 2 µM; inhibition: stronger effect = higher value; nuclei count: measured here: cell number, toxicity.
Assay [4] has as its target Voltage-gated potassium channel subunit beta-2 (Rattus norvegicus) (UniProt P62483). In words: inhibitors of rat Kvbeta2 reductase activity – biochemical, NADPH fluorescence, primary screen (AID 622;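 active means fluorescence slope higher than the sample average by over 3 SD, cut at about -0.22 in these data, passing the limit was not always enough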;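 further: slope of raw intensity against log time taken from 70 to 1610 s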). As to conditions: recombinant KvBeta, 4-cyanobenzaldehyde reduction, at 10 µM, stronger effect = higher value.
For assay [5] the target is unchanged. Put plainly: enhancers of rat Kvbeta2 NADPH turnover – biochemical, NADPH fluorescence, primary screen (AID 623;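 active means NADPH fluorescence slope more negative than the mean of all samples by about 3 SD, 99.7% confidence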;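 further: fluorescence intensity change per second fitted from 20 to 320 s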). The settings on record: Recombinant KvBeta, NADPH fluorescence decrease slope, 10 min; at 10 µM; stronger effect = lower value.
Assay [6] has as its target Alpha-2C adrenergic receptor (Homo sapiens) (UniProt P18825). Put plainly: compounds altering alpha2C-coupled GIRK flux – cell-based, HEK293 alpha2C/GIRK1/2, thallium flux, primary screen (AID 624;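 active means fluorescence slope after compound addition differing from the mean of all screened samples at 99.7% confidence, in either direction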;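 further: slope of fluorescence ratio to pre-addition baseline per second over 15 to 24 s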). As to conditions: thallium flux BTC fluorescence, at 10 µM, actives lie on both sides.
Assay [7] is described as follows: inhibitors of larval lipid processing in zebrafish, primary screen, whole organism, PED6 fluorescence, gall bladder and intestine (AID 686;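 active means a full or partial loss of lipid-probe fluorescence in the fish gall bladder, intestine or both, judged by eye; inactive means no fluorescence loss, or compound toxic to the fish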;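 further: larvae 5 to 7 days old with five fish per well; signal comes from phospholipase A2 cleavage of quenched PED6 carried via bile; overnight exposure to compound and PED6 before scoring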). As to conditions: Zebrafish larvae PED6 lipid processing, fluorescence scoring.
A short description of assay [8]: blockers of RIG-like receptor reporter activation – cell-based, Sendai virus stimulus, luciferase, 10K MLSCN set, TLR/RLR signaling modifier project, primary screen (AID 602276;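 active means inhibition at or above 50% at 10 µM; inactive means inhibition below 50%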;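 further: firefly luciferase from ISG56 promoter only with Renilla not read in this screen; 0% = Sendai virus plus DMSO and 100% = medium plus DMSO without virus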). The settings on record: HEK293 RL24 IRF3 luciferase reporter, at 10 µM, stronger effect = higher value.
Assay [9] is described as follows: TLR3 IRF3 reporter activation blockers – cell-based, poly I:C stimulus, luciferase, 10K MLSCN set, primary screen (AID 602277;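 active means inhibition of the reporter signal at or above 50%; inactive means inhibition below 50%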). The settings on record: HEK293-TLR3 RL24 IRF3 luciferase reporter, at 10 µM, stronger effect = higher value. On the technique in general: In a reporter assay the amount or activity of a reporter protein is the signal.
For assay [10], the target named is Muscarinic acetylcholine receptor M4 (Homo sapiens) (UniProt P08173). Put plainly: M4-linked GIRK flux change, two-sided – cell-based, HEK293 M4/GIRK, thallium flux, BTC-AM, M4 allosteric agonist project, primary screen (AID 625;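 active means fluorescence slope after compound addition differing from the mean of all tested samples at 99.7% confidence, mostly higher but some lower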;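 further: thallium influx through GIRK channels coupled to M4 in HEK293 cells with BTC-AM dye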). As to conditions: at 10 µM, actives lie on both sides.
Chain of Muscarinic acetylcholine receptor M4 (Homo sapiens) (P08173 whole entry, looked up): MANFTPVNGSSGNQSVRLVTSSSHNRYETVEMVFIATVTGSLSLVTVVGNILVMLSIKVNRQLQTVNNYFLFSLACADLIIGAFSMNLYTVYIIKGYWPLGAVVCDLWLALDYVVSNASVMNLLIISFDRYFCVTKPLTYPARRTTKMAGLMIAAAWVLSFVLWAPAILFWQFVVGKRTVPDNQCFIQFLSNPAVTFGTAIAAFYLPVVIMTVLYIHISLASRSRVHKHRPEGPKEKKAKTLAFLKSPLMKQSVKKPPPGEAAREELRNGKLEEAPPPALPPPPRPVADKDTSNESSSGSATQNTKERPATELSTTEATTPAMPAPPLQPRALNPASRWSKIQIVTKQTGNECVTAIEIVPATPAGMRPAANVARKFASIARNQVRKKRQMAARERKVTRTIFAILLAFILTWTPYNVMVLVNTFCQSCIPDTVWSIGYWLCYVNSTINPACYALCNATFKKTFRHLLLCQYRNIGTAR

Chain of Voltage-gated potassium channel subunit beta-2 (Rattus norvegicus) (P62483 whole entry, looked up): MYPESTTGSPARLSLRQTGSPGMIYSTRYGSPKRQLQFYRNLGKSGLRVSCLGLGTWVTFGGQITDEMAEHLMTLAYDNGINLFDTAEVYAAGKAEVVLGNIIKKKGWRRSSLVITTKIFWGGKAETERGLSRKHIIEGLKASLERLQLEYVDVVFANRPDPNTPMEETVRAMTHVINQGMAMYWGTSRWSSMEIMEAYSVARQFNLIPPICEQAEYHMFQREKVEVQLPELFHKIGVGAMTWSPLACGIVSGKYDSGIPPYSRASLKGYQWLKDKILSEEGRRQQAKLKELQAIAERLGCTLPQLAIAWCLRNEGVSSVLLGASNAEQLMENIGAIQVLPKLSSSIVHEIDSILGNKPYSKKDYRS
Chain of Alpha-2C adrenergic receptor (Homo sapiens) (P18825 whole entry, looked up): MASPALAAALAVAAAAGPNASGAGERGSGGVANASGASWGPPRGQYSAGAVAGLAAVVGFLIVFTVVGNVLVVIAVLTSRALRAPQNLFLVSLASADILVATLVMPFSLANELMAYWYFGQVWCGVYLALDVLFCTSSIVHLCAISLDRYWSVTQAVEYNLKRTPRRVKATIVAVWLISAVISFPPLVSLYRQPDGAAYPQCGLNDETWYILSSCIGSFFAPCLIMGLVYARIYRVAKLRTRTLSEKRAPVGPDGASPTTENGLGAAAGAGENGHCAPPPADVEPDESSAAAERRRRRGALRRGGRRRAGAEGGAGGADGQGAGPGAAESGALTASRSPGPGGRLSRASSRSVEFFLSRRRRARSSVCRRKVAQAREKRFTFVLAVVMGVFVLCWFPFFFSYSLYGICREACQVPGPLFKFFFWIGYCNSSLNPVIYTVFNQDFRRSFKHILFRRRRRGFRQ

As a reminder, the inhibition is the change of the read-out against control, counted positive when it falls. In [1], `CNP1(NC)=NC(C(F)(F)F)=NC(C(F)(F)F)=N1` showed a cell count of 338. Further, the inhibition in assay [1] was -24% (inactive); in [3], -0.4% (inactive); in assay [8], -2.73% (inactive); in assay [9], 97.8% (active). Further, in assay [2], the inhibition of aggregation is 6.8% (inactive). The nuclei count in [2] was 112%; in assay [3], 89.8%. In addition, the fluorescence slope in assay [4] is -0.447 (inactive). Further, the NADPH fluorescence slope in assay [5] was -3.2e-05 (inactive). For the same compound, the slope in assay [6] is 0.00454 (inactive). In [7], the compound was called inactive.

`CCCCCCC(N)CC(=O)O` (centres undefined): the cell count in assay [1] was found to be 689. The inhibition was 2.4% (inactive) in assay [1], 42.8% (inactive) in assay [3], 9.07% (inactive) in assay [8] and 28% (inactive) in assay [9]. In assay [2], the inhibition of aggregation is -9.8% (inactive). Besides, the results for the nuclei count in assay [2] and in assay [3] were 116% and 80.1%, respectively. For the same compound, the fluorescence slope in [4] was -0.456 (inactive). Also, the NADPH fluorescence slope in assay [5] is -3e-05 (inactive). In addition, the slope in [6] is 0.00377 (inactive).

The compound `CCCCn1c(O)c(C(C)=NCCc2ccccc2)c(=O)[nH]c1=O` returned a cell count in [1] of 280. The inhibition in assay [1] was -5.3% (inactive); in assay [3], -114% (inactive); in assay [8], 3.98% (inactive); in assay [9] it was -8.74% (inactive). Besides, the inhibition of aggregation in assay [2] is 16.4% (inactive). In addition, the nuclei count in assay [2] came out at 72.1%; in assay [3] it was 187%. Further, the fluorescence slope in assay [4] was -0.454 (inactive); in assay [10], 0.00293 (inactive). Moreover, the NADPH fluorescence slope in assay [5] is -0.000351 (inactive).

Take `COc1ccccc1CN1CCN(C(=O)Cc2ccccc2)CC1`: in assay [1], the cell count is 466. In addition, the inhibition is 5.9% (inactive) in assay [1], 18.9% (inactive) in assay [3], -1.53% (inactive) in [8] and 3.43% (inactive) in assay [9]. Also, in assay [2], the inhibition of aggregation was 2.7% (inactive). Also, the values for the nuclei count in [2] and in assay [3] were 101% and 112%, respectively. Moreover, the fluorescence slope in assay [4] was -0.326 (inactive). In addition, the NADPH fluorescence slope in assay [5] is 3.1e-06 (inactive). For the same compound, in assay [6], the slope was 0.00694 (inactive). Besides, in assay [7], the compound was called inactive.

`Cn1c(=O)cc(SCC(=O)N2CCC3(CC2)OCCO3)c2ccc(Cl)cc21`: the cell count in assay [1] was 442. Also, the inhibition in assay [1] was 0.9% (inactive); in assay [3], 22.8% (inactive); in assay [8] it was 32.3% (inactive); in assay [9] it was 38.4% (inactive). Moreover, the inhibition of aggregation in assay [2] is 7.2% (inactive). The values for the nuclei count in assay [2] and in [3] were 84.4% and 106%, respectively. Besides, the results for the fluorescence slope in [4] and in assay [10] were -0.556 (inactive) and 0.00629 (inactive), respectively. Besides, the NADPH fluorescence slope in [5] was -3.6e-05 (inactive).

In assay [1], `OC(CNC1CCCCC1)c1ccccc1` (centres undefined) came in with a cell count of 317. Besides, the inhibition in assay [1] was -2.5% (inactive); in assay [3] it was -91.2% (inactive); in assay [8] it was 10.6% (inactive); in assay [9] it was 22.6% (inactive). The inhibition of aggregation in assay [2] is 17.9% (inactive). Also, the values for the nuclei count in [2] and in [3] were 107% and 105%, respectively. Moreover, the fluorescence slope in [4] was -0.399 (inactive). The NADPH fluorescence slope in assay [5] is -4.1e-05 (inactive). Further, in assay [6], the slope is 0.00434 (inactive). Further, the call in assay [7] was inactive.

Compound `O=C(CN1CCN(Cc2cccc(Cl)c2)C1=O)N1CCC2(CC1)OCCO2` showed a cell count in assay [1] of 363. In addition, the inhibition is 1.1% (inactive) in assay [1], 26.2% (inactive) in assay [3], 4.07% (inactive) in assay [8] and 14% (inactive) in [9]. In addition, the inhibition of aggregation in [2] was 19.2% (inactive). For the same compound, the nuclei count in assay [2] is 73.9%; in [3], 111%. Also, the fluorescence slope is -0.578 (inactive) in assay [4] and 0.00798 (inactive) in assay [10]. Besides, in assay [5], the NADPH fluorescence slope is -1.5e-05 (inactive).

Regarding `Cc1cccc(-n2c(-c3ccco3)nc3ccccc3c2=O)n1`, the cell count in [1] is 344. Further, the inhibition was -2.8% (inactive) in [1], 20.8% (inactive) in assay [3], -11.4% (inactive) in assay [8] and -10.7% (inactive) in assay [9]. In assay [2], the inhibition of aggregation is 3.4% (inactive). For the same compound, the results for the nuclei count in assay [2] and in [3] were 97.9% and 83.8%, respectively. Further, the fluorescence slope in assay [4] is -0.368 (inactive); in assay [10], 0.00556 (inactive). Moreover, in assay [5], the NADPH fluorescence slope was 7.6e-06 (inactive).

`CCCCn1c(O)c(C(C)=NC(Cc2c[nH]c3ccccc23)C(=O)OC)c(=O)[nH]c1=O` (centres undefined): in assay [1], the cell count came to 536. The inhibition was -3.4% (inactive) in assay [1], 33.5% (inactive) in assay [3], 0.703% (inactive) in [8] and 14.9% (inactive) in [9]. Moreover, the inhibition of aggregation in assay [2] is 9.6% (inactive). The nuclei count amounted to 79.6% in assay [2] and 112% in assay [3]. For the same compound, the fluorescence slope in assay [4] is -0.499 (inactive). In addition, the NADPH fluorescence slope in [5] was 1.8e-05 (inactive). Further, the slope in assay [6] was 0.00457 (inactive).

The compound `CC1CCC(C(=O)NC(C(=O)N2CCC3(CC2)OCCO3)C(C)C)CC1` (centres undefined) gave a cell count in assay [1] of 251. Moreover, the inhibition in assay [1] is 3.4% (inactive); in assay [3], 1.3% (inactive); in assay [8], 5.72% (inactive); in [9], 20.1% (inactive). Besides, in assay [2], the inhibition of aggregation is 0.1% (inactive). Further, the nuclei count is 97.2% in [2] and 88% in [3]. The fluorescence slope in [4] was -0.399 (inactive). Also, in assay [5], the NADPH fluorescence slope is -0.00014 (inactive). The slope in [6] is 0.00626 (inactive).

Take `CCn1c(C)c(C(=O)O)c2cc(OC)ccc21`: the cell count in assay [1] worked out at 617. The inhibition in [1] was 3.5% (inactive); in [3] it was 11.4% (inactive); in assay [8], 14.5% (inactive); in assay [9], 22.2% (inactive). Moreover, in assay [2], the inhibition of aggregation is 1.8% (inactive). Also, the figures for the nuclei count in assay [2] and in [3] were 96.3% and 107%, respectively. For the same compound, the fluorescence slope in [4] is -0.495 (inactive). Also, in assay [5], the NADPH fluorescence slope is -2.5e-05 (inactive). Moreover, in [6], the slope is 0.00472 (inactive).
